This passage reports growth results from PubChem BioAssay (NCI).

About 83,000 compounds went through this panel and 20% of them were active in at least one assay; those are over-represented in the sample as a whole.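 Compound tested at a single concentration for 48 hours in 96-well plates; a percent growth value below 10 was scored as active.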 A number with no mark means an inactive call. Calls of active or inactive are those of the source.

The test system of this experiment is HL-60(TB) leukemia. The experiment is described as follows: NCI-60 one-dose screen, 48 h (100 = growth as untreated, 0 = no growth, -100 = all killed). The note with it: 10 µM unless noted.

As for `CN1CCCC1=Nc1ccccc1`, the growth is 93.3%. As for `C=C(C)C1CCC(=C)C2CCC3(C)OC12/C=C(/COC(C)=O)CCC3O` (stereo not drawn), the growth is 90.8%. With `O=C1OC2(c3ccccc31)c1ccccc1-c1ccccc12`, the growth is 69.6%. On to `COc1cc2cn3c4ccc(O)cc4nc(N)c3c2cc1OC`, for which the growth is 24.5%. Take `C=C1C(=O)O[C@H]2[C@H]1CC/C(COC(=O)c1ccc3ccccc3c1)=C\CC[C@@]1(C)O[C@@H]21`: the growth was -53.5% (active). For the compound `Cc1nc([P+](c2ccccc2)(c2ccccc2)c2ccccc2)c(Sc2sc(-c3ccccc3)nc2[P+](c2ccccc2)(c2ccccc2)c2ccccc2)o1`, the growth was -17.9% (active). Consider `COc1cc(Cl)cc(-c2nn(-c3cccc(NC(=O)Nc4ccc(Cl)c(C(F)(F)F)c4)c3)cc2-c2ccncc2)c1`, for which the growth is -9.59% (active). As for `COc1cc(Nc2ncccc2/C=C/C(=O)c2cc(OC)c(OC)c(OC)c2)cc(OC)c1OC`, the growth is 73.1%.
